# Bioassay records from PubChem.
# Compounds with a hit are over-represented: about 6.8% of the library has one in this group of screens.
# NS3h inh CB – blocks HCV NS3 helicase binding to DNA. NS3h Cy5-dT15 DNA binding, fluorescence polarization. inhibition, % at 100 µM. hit rate 1.6% among 16,000. AID 687043;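 active means inhibition above the average over every tested compound plus 3 SD, cut at about 40% in these data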
# Cy5 interf NS3h – enhances or quenches Cy5 fluorescence in NS3h assay. hit rate 6% among 16,000. fluorescence interference ratio at 100 µM. AID 720488. Cy5-dT15 DNA with NS3h, fluorescence interference; actives lie on both sides; signal over control mean, under 1 quenches;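 active means compound fluorescence over control fluorescence at most 0.8, a quencher, or at least a set upper limit, an enhancer; inactive means ratio between 0.8 and the set upper limit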
# NS3h confirm – hepatitis C NS3 helicase inhibition, confirmation; shares compounds with NS3h inh CB; NS3h binding to Cy5-dT15 DNA, fluorescence polarization; inhibition, % at 100 µM; hit rate 20% among 240; AID 720485;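 active means percent inhibition of 50% or more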
# SSB-DNA FP CB – counter-screen for HCV NS3 helicase inhibitors: E. coli SSB binding | hit rate 40% among 240 | shares compounds with NS3h inh CB | inhibition, % at 100 µM | E. coli SSB binding Cy5-dT15, fluorescence polarization;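 active means inhibition of at least 50%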;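 further: displacers lower Cy5 polarization so higher inhibition means more SSB displaced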
# Target sequence (P0AGE0 whole entry, looked up): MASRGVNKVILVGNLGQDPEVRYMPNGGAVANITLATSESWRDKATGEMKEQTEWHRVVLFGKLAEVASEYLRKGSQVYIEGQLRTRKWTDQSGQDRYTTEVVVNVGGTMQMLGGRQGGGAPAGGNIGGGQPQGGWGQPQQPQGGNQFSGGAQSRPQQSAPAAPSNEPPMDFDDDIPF
# Cy5 SSB interf – enhances or quenches Cy5-DNA fluorescence with E. coli SSB | shares compounds with NS3h inh CB | Cy5-dT15/E. coli SSB fluorescence interference; actives lie on both sides | fluorescence interference ratio at 100 µM | hit rate 8% among 240 | AID 720487;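 active means fluorescence interference ratio at or above 1.2, signal boosting, or at or below 0.8, signal quenching; inactive means ratio between 0.8 and 1.2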
# Cy5 fluor confirm – confirmation counter-screen for HCV NS3 helicase inhibitors: fluorescence interference | shares compounds with NS3h inh CB | Cy5-dT15 DNA/NS3h fluorescence interference counterscreen | fluorescence interference ratio at 100 µM, hits read low | hit rate 44% among 240 | AID 720489;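 active means fluorescence interference ratio at or below 0.8 quencher or at or above a set limitenhancer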
# A number is an active result; n = inactive; x = no result shown.
SMILES,NS3h inh CB,Cy5 interf NS3h,NS3h confirm,SSB-DNA FP CB,Cy5 SSB interf,Cy5 fluor confirm
CC1(C)CC(=O)C=C(Nc2ccc(NC3=CC(=O)CC(C)(C)C3)cc2)C1,44,n,n,n,n,0.8
COc1cccc(CCNC2CC(=O)N(c3ccc(C)cc3)C2=O)c1 (stereo not drawn),n,n,x,x,x,x
O=C(CN(c1ccccc1)S(=O)(=O)c1ccccc1[N+](=O)[O-])Nc1cccc(Cl)c1,n,n,x,x,x,x
O=C1NC(=S)N(c2ccccc2)C(=O)/C1=C/c1ccc(-c2ccc(Cl)c(C(=O)O)c2)o1,93,n,n,90,n,0.78
Clc1ccc(-c2nc(-c3cccnc3)no2)c(Cl)c1,n,n,x,x,x,x
O=C1Nc2ccccc2C1(O)C/C(=N\O)c1ccc(Cl)cc1 (stereo not drawn),n,n,x,x,x,x
Cc1ccc(N2C(=O)/C(=C\c3ccc(-c4ccc(Cl)c(C(=O)O)c4)o3)C(=O)NC2=S)cc1,83,n,n,94,n,0.73
COc1ccc(OC)c(CN2CCN(Cc3ccc(OC)c(Br)c3)CC2)c1,n,n,x,x,x,x
C=CCN1C(=O)/C(=C\c2ccc(OCc3cccc4ccccc34)cc2)SC1=S,n,n,x,x,x,x
O=C(COc1ccc([N+](=O)[O-])cc1)Nc1ccc2oc(-c3ccccc3F)nc2c1,n,n,x,x,x,x
COC(=O)c1cccc(NC(=O)c2cc[n+]([O-])cc2)c1,n,n,x,x,x,x
